In PubChem BioAssay (Tox21):
Results filed as inconclusive are left out. Where a structure was tested more than once in an assay, its records may differ in their call. Calls of active or inactive are those of the source. Unless noted, the call rests on the fitted dose curve; in most records, active means well fitted curve in the direction sought with a large enough effect in the repeat runs; inconclusive means weak or mixed curves; inactive means no such curve, though single readings can be large; an effect the other way counts as inactive or inconclusive.

Tests used:
[1] = qHTS assay to identify small molecule phospholipidosis (PLD) inducers (AID 1259344; active means well fitted curve in the direction sought with a large enough effect; an effect the other way counts as inactive or inconclusive)
In short: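 HepG2 cells on collagen I, attached 4 h at 37 C, were co-treated with compound and LipidTOX Red dye for 24 h at 37 C, then fixed with paraformaldehyde plus Hoechst 33342 and imaged by high-content microscopy for phospholipid accumulation.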

[2] = qHTS assay to identify small molecule HDAC inhibitors (AID 1259364);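 further: wild-type HCT-116 cells with endogenous class I/II HDAC activity; top concentration of the series differs between compounds; nearly all actives have a fitted effect of over 45% in size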
In short: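 Read-out: luminescence of HDAC-Glo I/II reagent, 30 min RT, reflecting class I/II deacetylase activity in whole HCT-116 cells pre-exposed 2 h to DMSO-dissolved compounds.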

[3] = qHTS assay to identify small molecule HDAC inhibitors - cell viability counter screen (AID 1259365); further: series mostly up to about 92 µM; nearly all actives have a fitted effect of over 50% in size
In short: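 To flag cytotoxic hits, 1,500 wild-type HCT-116 cells per well, plated the day before, receive test compounds for 2hr at 37 C before CellTiter-Glo reagent and a luminescence read.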

[4] = qHTS assay to identify small molecule agonists of the sonic hedgehog signaling (Shh) pathway - cell viability counter screen (AID 1259366); further: nearly all actives have a fitted effect of over 50% in size
In short: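 Fluorescence from CellTiter-Fluor reports live cells in this counter screen. NIH/3T3-derived Gli1-Luc reporter cells receive test compounds for 24hr at 37C; reagent goes in at 23hr.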

[5] = qHTS assay to identify small molecule antagonists of the sonic hedgehog signaling (Shh) pathway - cell viability counter screen (AID 1259367); further: nearly all actives have a fitted effect of over 55% in size
In short: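 NIH/3T3-derived Gli1-Luc reporter cells (2,000 per well) rested 4 hr at 37 C, then received DMSO compounds plus conditioned medium. After 23 hr of treatment, CellTiter-Fluor was added for 1 hr at 37C and fluorescence read.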

[6] = qHTS assay to identify small molecule agonists of the sonic hedgehog signaling (Shh) pathway (AID 1259368; calls by dose curve;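 further: NIH/3T3-derived 3T3Gli1-Luc cells carrying a stable Gli1-driven firefly luciferase reporter; series mostly up to about 92 µM; nearly all actives have a fitted effect of over 15% in size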)
In short: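 A Gli1 transcriptional response element controlled firefly luciferase in 3T3Gli1-Luc cells. Compounds and a positive control were added 4 hr after plating, and cells were incubated a further 24 hr at 37 C before luminescence detection.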

[7] = qHTS assay to identify small molecule antagonists of the sonic hedgehog signaling (Shh) pathway (AID 1259369; calls by dose curve; further: nearly all actives have a fitted effect of over 45% in size; further: potency means the concentration at half of the fitted maximal effect)
In short: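 For antagonist detection, the reporter line received test compounds together with conditioned medium, incubated 24hr at 37 C, 5% CO2, then luminescence was recorded following 30min room-temperature luciferase reagent incubation.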

[8] = molecular target: Estrogen receptor beta (Homo sapiens) (UniProt Q92731); experiment: qHTS assay to identify small molecule agonists of the estrogen receptor beta (ER-beta) signaling pathway (AID 1259377; active means well fitted activation curve with a large enough effect in the signal ratio in the repeat runs, not every such curve was filed as active; the % refers to the signal ratio)
Sequence of Estrogen receptor beta (Homo sapiens) (Q92731 whole entry, looked up): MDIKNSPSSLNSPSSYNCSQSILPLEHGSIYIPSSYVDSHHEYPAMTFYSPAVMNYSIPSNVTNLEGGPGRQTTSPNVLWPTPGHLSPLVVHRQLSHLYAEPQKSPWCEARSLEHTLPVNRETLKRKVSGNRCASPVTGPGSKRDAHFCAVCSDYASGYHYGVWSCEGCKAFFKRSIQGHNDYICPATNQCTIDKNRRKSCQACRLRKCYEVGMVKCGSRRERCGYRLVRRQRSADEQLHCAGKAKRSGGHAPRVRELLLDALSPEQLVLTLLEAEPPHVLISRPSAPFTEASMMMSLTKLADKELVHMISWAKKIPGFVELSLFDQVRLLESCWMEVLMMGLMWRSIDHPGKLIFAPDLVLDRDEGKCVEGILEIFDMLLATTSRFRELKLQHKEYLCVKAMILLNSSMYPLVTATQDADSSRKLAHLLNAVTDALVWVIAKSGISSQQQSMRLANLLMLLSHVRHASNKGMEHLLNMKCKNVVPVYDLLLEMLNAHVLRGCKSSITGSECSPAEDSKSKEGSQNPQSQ
In short: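 Screening used GripTite ER-beta-UAS-bla cells held in 2% charcoal-stripped FBS medium. After overnight (16 hr) compound incubation at 37C, beta-lactamase activity was detected with a FRET substrate by fluorescence.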

[9] = molecular target: Estrogen receptor beta (Homo sapiens) (UniProt Q92731); experiment: qHTS assay to identify small molecule antagonists of the estrogen receptor beta (ER-beta) signaling pathway (AID 1259378; active means well fitted inhibition curve with a large enough effect in the signal ratio in the repeat runs, not every such curve was filed as active; the % refers to the signal ratio)
In short: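 ER-beta-UAS-bla HEK293T (GripTite) cells in 2% charcoal-stripped FBS medium were preincubated 6 hr at 37C, dosed with compound, then stimulated with 1 nM E2 (final) for 16 hr; beta-lactamase reporter read by B/G FRET fluorescence after 2 hr substrate loading.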

[10] = qHTS assay to identify small molecule agonists of the androgen receptor (AR) signaling pathway in the presence of an antagonist - cell viability counter screen (AID 1259379);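 further: MDA-kb2 human breast cancer cells carrying an MMTV luciferase reporter; series mostly up to about 92 µM; nearly all actives have a fitted effect of over 25% in size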
In short: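 Seed MDA-kb2 at 3,000 cells/well; incubate 5 hr, 37C, 0% CO2. Add nilutamide to 3.0uM final, then pin compounds at 15 concentrations. Incubate 16 hr. Add CellTiter-Fluor at 15 hr, read fluorescence after 1 hr.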

[11] = qHTS assay to identify small molecule agonists of the estrogen receptor beta (ER-beta) signaling pathway - cell viability counter screen (AID 1259380); further: nearly all actives have a fitted effect of over 30% in size; further: potency means the concentration at half of the fitted maximal effect
In short: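 CellTiter-Glo read, 30 min RT, same wells as bla assay; cells ER-beta-UAS-bla HEK293T; 16 hr compound, 37C; medium 2% charcoal-stripped FBS.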

[12] = qHTS assay to identify small molecule antagonists of the estrogen receptor beta (ER-beta) signaling pathway - cell viability counter screen (AID 1259382); further: series mostly up to about 92 µM; nearly all actives have a fitted effect of over 55% in size
In short: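 In this multiplexed counter screen, cells were seeded at 2,000 per well in medium with 2% charcoal-stripped FBS and incubated 6 hr before compound and 1nM final E2 were added. Sixteen hours later, ATP-based luminescence reported viability.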

[13] = molecular target: Thyrotropin receptor (Homo sapiens) (UniProt P16473); experiment: qHTS assay to identify small molecule antagonists of the thyroid stimulating hormone receptor (TSHR) signaling pathway (AID 1259385; calls by dose curve; further: nearly all actives have a fitted effect of over 20% in size)
Sequence of Thyrotropin receptor (Homo sapiens) (P16473 whole entry, looked up): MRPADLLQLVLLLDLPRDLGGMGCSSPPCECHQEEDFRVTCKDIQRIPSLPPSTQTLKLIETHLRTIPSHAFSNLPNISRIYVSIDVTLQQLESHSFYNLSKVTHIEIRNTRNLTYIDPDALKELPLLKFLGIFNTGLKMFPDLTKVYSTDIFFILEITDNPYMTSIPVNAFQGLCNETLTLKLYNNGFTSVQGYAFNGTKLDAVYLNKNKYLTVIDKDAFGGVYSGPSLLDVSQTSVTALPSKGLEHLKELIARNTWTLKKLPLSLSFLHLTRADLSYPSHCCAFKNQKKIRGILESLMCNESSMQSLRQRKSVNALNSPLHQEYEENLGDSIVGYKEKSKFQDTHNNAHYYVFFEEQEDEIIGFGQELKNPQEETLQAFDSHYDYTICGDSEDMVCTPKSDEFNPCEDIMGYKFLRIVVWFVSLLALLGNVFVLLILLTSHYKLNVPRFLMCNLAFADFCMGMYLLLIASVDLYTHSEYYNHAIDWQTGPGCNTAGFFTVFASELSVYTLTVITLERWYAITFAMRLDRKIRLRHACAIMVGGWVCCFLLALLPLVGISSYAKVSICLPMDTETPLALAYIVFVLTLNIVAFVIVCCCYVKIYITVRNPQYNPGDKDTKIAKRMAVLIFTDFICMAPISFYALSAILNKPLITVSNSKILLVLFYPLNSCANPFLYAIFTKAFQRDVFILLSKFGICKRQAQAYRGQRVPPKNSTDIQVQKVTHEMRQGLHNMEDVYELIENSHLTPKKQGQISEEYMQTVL
In short: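 TSHR-HEK293 cells were plated and held 18 h at 37C/5% CO2, then given compound plus Ro20-1724 and stimulated with TSH at 1.5 ng/mL final. After 30 min at room temperature, cAMP was detected with cAMP-d2/anti-cAMP-cryptate (1 h) by fluorescence.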

[14] = qHTS assay to identify small molecule agonists of the estrogen receptor alpha (ER-alpha) signaling pathway in the presence of an antagonist - cell viability counter screen (AID 1259386);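 further: series mostly up to about 92 µM; cells exposed to compounds for 22 h at 37 °C before the viability read; nearly all actives have a fitted effect of over 30% in size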
In short: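 Viability counter screen using VM7Luc4E2 (full-length ER-alpha, four ERE-luciferase). The cells were treated with compounds alongside ICI-182,780 10.0nM for 22hr, and live-cell protease fluorescence was quantified with CellTiter-Fluor.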

[15] = molecular target: Progesterone receptor (Homo sapiens) (UniProt P06401); experiment: qHTS assay to identify small molecule agonists of the progesterone receptor (PR) signaling pathway (AID 1346784; calls by dose curve; further: nearly all actives have a fitted effect of over 30% in size)
Sequence of Progesterone receptor (Homo sapiens) (P06401 whole entry, looked up): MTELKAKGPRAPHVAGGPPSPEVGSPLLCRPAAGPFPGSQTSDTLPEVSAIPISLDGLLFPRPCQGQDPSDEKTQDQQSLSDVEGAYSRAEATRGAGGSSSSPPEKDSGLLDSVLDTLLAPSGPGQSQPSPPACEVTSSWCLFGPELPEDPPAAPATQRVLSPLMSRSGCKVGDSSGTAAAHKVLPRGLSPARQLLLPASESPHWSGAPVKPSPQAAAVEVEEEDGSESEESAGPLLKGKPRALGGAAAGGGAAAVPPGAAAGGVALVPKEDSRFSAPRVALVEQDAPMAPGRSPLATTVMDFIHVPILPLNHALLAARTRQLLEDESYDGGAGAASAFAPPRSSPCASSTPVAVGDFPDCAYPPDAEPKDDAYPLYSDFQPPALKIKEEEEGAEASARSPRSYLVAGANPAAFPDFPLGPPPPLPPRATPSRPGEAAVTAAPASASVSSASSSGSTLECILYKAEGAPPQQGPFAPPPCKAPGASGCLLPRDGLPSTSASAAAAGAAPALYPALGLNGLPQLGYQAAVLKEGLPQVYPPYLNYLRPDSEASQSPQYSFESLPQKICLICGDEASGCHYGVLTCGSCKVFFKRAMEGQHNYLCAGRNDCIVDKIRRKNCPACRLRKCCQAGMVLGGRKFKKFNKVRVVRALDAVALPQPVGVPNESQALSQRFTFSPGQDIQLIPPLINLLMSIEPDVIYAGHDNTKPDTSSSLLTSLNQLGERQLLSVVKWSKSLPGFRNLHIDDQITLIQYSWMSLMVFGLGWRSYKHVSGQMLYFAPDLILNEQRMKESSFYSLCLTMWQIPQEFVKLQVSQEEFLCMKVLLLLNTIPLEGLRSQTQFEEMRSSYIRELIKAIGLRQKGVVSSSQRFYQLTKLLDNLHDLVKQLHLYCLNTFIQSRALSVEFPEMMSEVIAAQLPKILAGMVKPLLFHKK
In short: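 Seed PR-UAS-bla HEK 293T cells (2% charcoal-stripped FBS), incubate 6 hr at 37C; add compounds in DMSO, 16 hr at 37C; add LiveBLAzer B/G substrate, 2 hr RT; read fluorescence intensity.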

[16] = molecular target: Progesterone receptor (Homo sapiens) (UniProt P06401); experiment: qHTS assay to identify small molecule antagonists of the progesterone receptor (PR) signaling pathway (AID 1346795; active means well fitted inhibition curve with a large enough effect in the signal ratio in the repeat runs, not every such curve was filed as active; the % refers to the signal ratio)
In short: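 Screening used a GripTite HEK293T line with PR-responsive UAS-beta-lactamase. Cells were challenged with compound in the presence of 1 nM R5020 final for 16 hr at 37C; B/G FRET substrate, 2 hr room temperature, fluorescence.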

[17] = qHTS assay to identify small molecule antagonists of the progesterone receptor (PR) signaling pathway - cell viability counter screen (AID 1346798); further: series mostly up to about 92 µM; nearly all actives have a fitted effect of over 50% in size
In short: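 Measures cytotoxicity in parallel with the PR antagonist reporter read: HEK293T PR-UAS-bla cells get compound and R5020 for 16 hr, and remaining viable cells are quantified by CellTiter-Glo luminescence.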

[18] = molecular target: Estrogen receptor (Homo sapiens) (UniProt P03372); experiment: qHTS assay to identify small molecule agonists of the estrogen receptor alpha (ER-alpha) signaling pathway in the presence of an antagonist (AID 1259383; calls by dose curve; further: top concentration of the series differs between compounds; nearly all actives have a fitted effect of over 15% in size)
Sequence of Estrogen receptor (Homo sapiens) (P03372 whole entry, looked up): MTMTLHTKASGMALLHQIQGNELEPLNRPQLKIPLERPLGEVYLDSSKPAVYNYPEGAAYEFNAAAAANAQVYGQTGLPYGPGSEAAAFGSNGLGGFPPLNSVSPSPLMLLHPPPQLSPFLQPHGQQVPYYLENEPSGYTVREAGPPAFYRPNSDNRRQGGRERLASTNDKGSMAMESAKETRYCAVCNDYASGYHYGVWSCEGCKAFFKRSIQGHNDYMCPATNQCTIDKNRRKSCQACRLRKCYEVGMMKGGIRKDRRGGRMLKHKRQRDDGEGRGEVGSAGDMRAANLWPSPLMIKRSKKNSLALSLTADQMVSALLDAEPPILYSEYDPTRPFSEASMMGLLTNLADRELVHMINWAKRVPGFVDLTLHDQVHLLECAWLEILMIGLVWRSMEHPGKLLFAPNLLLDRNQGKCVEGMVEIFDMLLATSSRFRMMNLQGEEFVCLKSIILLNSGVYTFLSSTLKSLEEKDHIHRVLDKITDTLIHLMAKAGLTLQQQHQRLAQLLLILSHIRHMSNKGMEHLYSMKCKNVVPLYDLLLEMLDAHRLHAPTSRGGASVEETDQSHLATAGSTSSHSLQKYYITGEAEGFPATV
In short: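 Stably transfected VM7Luc4E2 reporter cells, kept 5 days in charcoal-stripped serum, received ICI-182,780 at 10.0nM final before compound addition. Following 22hr incubation at 37C and 5% CO2, luciferase signal was read by luminescence.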

[19] = qHTS assay to identify small molecule agonists or antagonists of the thyroid stimulating hormone receptor (TSHR) signaling pathway - wild type cell line counter screen (AID 1259384; calls by dose curve)
In short: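 Wild-type HEK293 cells were plated 18 h at 37 C/5% CO2, pin-dosed with compound plus Ro20-1724 medium, held 30 min at room temperature, then given cAMP-d2 and anti-cAMP-cryptate; fluorescence was read after 1 h. Fifteen concentrations, triplicate.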

[20] = molecular target: Androgen receptor (Homo sapiens) (UniProt P10275); experiment: qHTS assay to identify small molecule agonists of the androgen receptor (AR) signaling pathway in the presence of an antagonist (AID 1259381; calls by dose curve; further: nearly all actives have a fitted effect of over 15% in size)
Sequence of Androgen receptor (Homo sapiens) (P10275 whole entry, looked up): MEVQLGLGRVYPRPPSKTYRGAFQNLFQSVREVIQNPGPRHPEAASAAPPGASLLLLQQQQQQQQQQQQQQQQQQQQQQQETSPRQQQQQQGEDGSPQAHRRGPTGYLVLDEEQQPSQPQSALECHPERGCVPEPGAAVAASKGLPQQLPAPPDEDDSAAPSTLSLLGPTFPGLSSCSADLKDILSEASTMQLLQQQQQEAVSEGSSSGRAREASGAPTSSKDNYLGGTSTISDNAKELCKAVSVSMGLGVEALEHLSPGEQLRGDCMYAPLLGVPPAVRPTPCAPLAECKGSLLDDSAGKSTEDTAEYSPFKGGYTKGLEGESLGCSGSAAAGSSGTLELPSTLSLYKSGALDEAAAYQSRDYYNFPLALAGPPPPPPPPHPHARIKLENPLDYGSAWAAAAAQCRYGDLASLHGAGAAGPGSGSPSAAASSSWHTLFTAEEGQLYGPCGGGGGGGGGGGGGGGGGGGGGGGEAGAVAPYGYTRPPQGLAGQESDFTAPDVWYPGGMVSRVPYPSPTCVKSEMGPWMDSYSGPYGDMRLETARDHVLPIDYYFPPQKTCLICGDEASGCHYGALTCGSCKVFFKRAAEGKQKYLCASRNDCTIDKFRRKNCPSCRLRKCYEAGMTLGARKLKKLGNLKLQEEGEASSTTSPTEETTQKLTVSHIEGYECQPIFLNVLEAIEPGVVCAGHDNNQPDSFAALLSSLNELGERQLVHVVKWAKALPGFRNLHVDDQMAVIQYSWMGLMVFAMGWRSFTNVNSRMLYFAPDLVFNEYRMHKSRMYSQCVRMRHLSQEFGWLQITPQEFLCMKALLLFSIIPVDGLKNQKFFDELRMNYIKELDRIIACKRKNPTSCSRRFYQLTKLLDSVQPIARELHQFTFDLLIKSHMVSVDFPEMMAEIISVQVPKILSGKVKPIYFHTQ
In short: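 Test compounds at 15 concentrations were incubated for 16hr with MDA-kb2 reporter cells in presence of 3.0uM nilutamide (final). Signal: ONE-Glo luciferase luminescence.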

Measured: Potency

CN(C)[C@@H]1C(=O)C(C(N)=O)=C(O)[C@@]2(O)C(=O)C3=C(O)c4c(O)cccc4[C@@](C)(O)[C@H]3C[C@@H]12
not listed: [18] | [19] | [20]
inactive: all other assays above

NCCc1ccc(O)cc1
60.6 µM (active) and inactive: [11]
not listed: [19] | [20]
inactive: all other assays above

Nc1c(Cl)c(Cl)nc(C(=O)O)c1Cl
not listed: [1] | [17] | [20]
inactive: all other assays above

O=[N+]([O-])c1ccccc1
not listed: [17] | [19] | [20]
inactive: all other assays above

OC(O)C(Cl)(Cl)Cl
not listed: [3] | [17] | [18] | [19] | [20]
inactive: all other assays above

O=NN1CCCC1
20.2 µM (active) and inactive: [11]
not listed: [1] | [17] | [20]
inactive: all other assays above

COC(=O)c1ccccc1C(=O)OC
not listed: [3] | [20]
inactive: all other assays above

NCC(O)c1ccc(O)cc1 (stereo unspecified)
not listed: [3] | [17] | [18] | [20]
inactive: all other assays above

Clc1ccc(Cl)cc1
385 nM (active) and inactive: [7]
not listed: [20]
inactive: all other assays above

CC(NC(C)(C)C)C(=O)c1cccc(Cl)c1 (stereo unspecified)
not listed: [3] | [8] | [11] | [13] | [18] | [19] | [20]
inactive: all other assays above

CCN(CC)c1ccccc1
not listed: [1] | [13] | [19]
inactive: all other assays above

ClCCBr
not listed: [1] | [17] | [20]
inactive: all other assays above

CC1OC(C)OC(C)O1 (stereo unspecified)
not listed: [13] | [18] | [19] | [20]
inactive: all other assays above

c1ccc(-c2ccccc2)cc1
not listed: [1] | [16]
inactive: all other assays above

CC1C=[C-]C=C1.[C-]#[O+].[C-]#[O+].[C-]#[O+].[Mn]
not listed: [1] | [17] | [20]
inactive: all other assays above

c1cc2c3c(cccc3c1)CC2
not listed: [1]
inactive: all other assays above
